RORgamma inh – qHTS for inhibitors of ROR gamma transcriptional activity; Drosophila S2 Gal4-RORgamma UAS-luciferase reporter, 20 h; Potency, µM (titrated, usually from 53.6 µM), without a hit: at the top dose activity change, negative = inhibition, most hits filed as inhibitors; actives 5.4% (n = 310,000); AID 2551, 2010; note: potency is the fitted concentration of half-maximal effect; nearly all actives have a fitted effect of over 60% in size
Target sequence (P51450 whole entry, looked up, the tested form may be a part): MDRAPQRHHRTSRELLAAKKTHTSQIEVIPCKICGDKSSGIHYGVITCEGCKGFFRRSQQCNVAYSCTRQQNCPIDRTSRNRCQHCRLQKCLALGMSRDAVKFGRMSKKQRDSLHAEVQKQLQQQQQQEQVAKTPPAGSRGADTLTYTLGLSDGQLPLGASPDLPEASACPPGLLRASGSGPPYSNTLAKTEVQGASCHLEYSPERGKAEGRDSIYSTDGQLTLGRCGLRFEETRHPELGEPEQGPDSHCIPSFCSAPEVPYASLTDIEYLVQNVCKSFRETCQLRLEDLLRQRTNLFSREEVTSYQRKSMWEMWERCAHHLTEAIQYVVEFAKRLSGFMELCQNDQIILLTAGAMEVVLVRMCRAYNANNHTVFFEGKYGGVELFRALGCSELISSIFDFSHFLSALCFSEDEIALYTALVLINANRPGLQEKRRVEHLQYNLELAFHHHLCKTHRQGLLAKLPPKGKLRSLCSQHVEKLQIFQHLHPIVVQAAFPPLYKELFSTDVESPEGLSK
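Drosophila S2 cells stably expressing Gal4-DBD/mouse RORγ fusion under metallothionein promoter plus UAS-luciferase; compound 1 h, then 700 uM CuSO4 induction for 20 h at ambient temperature; inhibition read as reduced luminescence.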
TDP1 cell CPT – qHTS for Inhibitors of human tyrosyl-DNA phosphodiesterase 1 (TDP1): qHTS in cells in presence of CPT; chicken DT40 Tdp1-/-;hTDP1 cells + 20 nM CPT, ATP luminescence, 48 h; Potency, µM (highest dose often 46.2 µM), for the others: top-dose activity change, negative = growth inhibition, most hits filed as inhibitors; actives 12% (n = 420,000); AID 686979, 2013; note: potency is the fitted concentration of half-maximal effect; nearly all actives have a fitted effect of over 55% in size
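Chicken DT40 Tdp1-/- cells complemented with human TDP1, 400 cells/well, exposed to compounds plus 20 nM camptothecin for at least 48 h at 37 C; viability read as ATP content by CellTiter-Glo luminescence.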
ELG1 DNA repair – qHTS screen for small molecules that inhibit ELG1-dependent DNA repair in human embryonic kidney (HEK293T) cells expressing luciferase-tagged ELG1. HEK293T ELG1-luciferase reporter, luminescence, 16 h; DNA damage induced by 5-fluorouridine. Potency, µM (series often up to 46.1 µM), without a hit: at the highest dose activity change, negative = inhibition, most hits filed as inhibitors. actives 2.3% (n = 330,000); note: potency is the fitted concentration of half-maximal effect; nearly all actives have a fitted effect of over 55% in size
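DMSO vehicle served as the neutral condition. Each well held 2,000 cells given 5-fluorouridine plus compound; after 16 hr at 37 °C/5% CO2, ONE-Glo was added and luciferase measured 30 min later.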
IL1B secr inh – qHTS for Inhibitors of Inflammasome Signaling: IL-1-beta AlphaLISA Primary Screen | actives 4.7% (n = 360,000) | activity change, % at 57.5 µM | THP-1 LPS/ATP IL-1B secretion, AlphaLISA, 16 h; hits give low values; in the data active = activity change below about -50%; inconclusive = mostly about -30% to -49%
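THP-1 cells pretreated 1 hr with compounds (up to 57.5 uM final), then stimulated with LPS (250 ng/mL final) plus ATP (1.25 mM final); secreted IL-1B measured by AlphaLISA after 16 hr, decreased signal indicating inhibition.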
TDP1 cell noCPT – qHTS for Inhibitors of human tyrosyl-DNA phosphodiesterase 1 (TDP1): qHTS in cells in absence of CPT; DT40 Tdp1-/- hTDP1 cells, no CPT, ATP luminescence, 48 h; Potency, µM (top dose mostly 46.2 µM), inactives show at the top dose activity change, negative = growth inhibition, most hits filed as inhibitors; actives 15% (n = 420,000); note: potency is the fitted concentration of half-maximal effect; nearly all actives have a fitted effect of over 55% in size
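Readout: luminescence from CellTiter-Glo after 30 min in the dark at RT. Cells: DT40 Tdp1-/- with stable hTDP1, 400/well. Exposure: compounds alone, ≥48 hr, 37 °C.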
VP16 counter – VP16 counterscreen qHTS for inhibitors of ROR gamma transcriptional activity; Drosophila S2 Gal4-VP16 UAS-luciferase, luminescence, 20 h; AID 2546, 2010; Potency, µM (titrated, usually from 53.6 µM), for the others: top-dose activity, negative = inhibition, hits mostly inhibitors; actives 3.5% (n = 310,000);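 note: Gal4-VP16 expression switched on by copper sulfate through the metallothionein promoter; potency is the fitted concentration of half-maximal effect; nearly all actives have a fitted effect of over 50% in size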
* marks the source's active call; other numbers are inactive results; u = inconclusive; x = not tested or not shown; [ ] = remark or other dose. The list is not random: actives were taken first. Their share in the collection is about 21%. Unless noted, calls come from the whole dose curve; as a rule, active = well fitted curve in the direction sought with a large enough effect; inconclusive = small, poorly fitted or top-dose-only effect, or another doubt; inactive = no such curve, though single readings can be large; an effect the other way counts as inactive or inconclusive. % is set by controls: 0 for no effect and ±100 for the full control effect.

SMILES	RORgamma inh	TDP1 cell CPT	ELG1 DNA repair	IL1B secr inh	TDP1 cell noCPT	VP16 counter
Cc1ccccc1C(=O)Nc1ccc2nc(Nc3cccc(C(F)(F)F)c3)cc(C)c2c1	x	20.6µM*	x	x	18.4µM*	x
CCn1cc(C(=O)O)c(=O)c2cc(F)c(N3CCN(C(=S)NC(=O)c4cccc(C)c4)CC3)cc21	u	-23.5%	-1.9%	24.7	-17.3%	u
CC(CCc1ccccn1)C(=O)C(C)CCc1ccccn1 (stereo unspecified)	x	u	x	0.3	u	x
CCc1ccccc1NC1=NCC(=O)N1C1CCCC1	15.4%	23.1µM*	24.7%	2.3	u	-2.2%
CCN(CC)c1ccc(/C=C2\CCC(/C=C(\C#N)C(=O)Nc3ccccc3F)=C2N2CCOCC2)cc1	-8.3%	6.51µM*	8.6%	0.0	2.31µM*	0.1%
COc1ccc(O)c(C(=O)c2cnn(C(=O)c3cccc(N(C)C)c3)c2)c1	x	18.4µM*	u	-23.6	18.4µM*	x
CCn1c(-c2ccccc2F)nc2cc(NC(C)=O)cc(C(=O)NC(c3ccccn3)C(F)(F)F)c21 (stereo unspecified)	x	-4.0%[9.04 µM]	x	x	u	x
Cc1cc(Cl)ccc1OCC(=O)NCCCn1ccnc1	-5.3%	-23.2%	0.5%	18.1	-21.3%	-2.4%
CCn1c(=O)c(C(=O)CN2CCN(S(=O)(=O)c3cc(C)ccc3C)CC2)c(N)n(Cc2ccccc2)c1=O	u	10.3µM*	6.51µM*	0.0	16.4µM*	-5.5%
Cc1cccc(-c2ccc([N+](=O)[O-])cc2CN2CCN(c3ncc(Cc4ccccc4)cn3)CC2)c1	x	5.8µM*	x	0.0	5.8µM*	x
COCCNC(=O)c1cccc2c(-c3cccc(C(N)=O)c3)coc12	x	u	x	53.6	u	x
O=C(Nc1ccc([N+](=O)[O-])cc1)C(c1ccccc1)c1ccccc1	x	18.4µM*	x	-7.8	18.4µM*	x
Cc1cccc(NC(=O)c2cc([N+](=O)[O-])ccc2NCC2CCCO2)n1 (stereo unspecified)	27.9%	3.6%	14.6µM*	u	-16.5%	1.2%
O=C1C2CCCCN2C(=O)N1CCCCN1CCN(c2ccc([N+](=O)[O-])cc2)CC1 (stereo unspecified)	2.0%	u	-13.6%	-5.0	14.6µM*	-1.7%
CO[C@@H](CCO)C[C@H]1O[C@H](C(=O)OC(C)C)CC[C@@H]1C	0.2%	x	x	x	x	-13.7%
COc1cc(=O)n2c(c1C(=O)NCc1ccco1)CCN(Cc1c(F)cccc1F)CC2	x	-7.0%	x	x	-7.2%	x
CCOc1ccc(S(=O)(=O)NCCC(=O)N2CCN(c3ncccn3)CC2)cc1	x	-0.9%	10.5%	0.0	u	x
Cc1ccc(C(=O)C(OC(=O)CNC(=O)COc2ccccc2C)c2ccccc2)cc1 (stereo unspecified)	x	0.2%	x	x	-12.1%	x
Cc1ccc(-n2c(C)cc(/C=N/NC(=O)CC3(C)OCCO3)c2C)cc1	-22.4%	u	u	0.0	u	u
CCN(CC(=O)Nc1ccc(NC(C)=O)cc1)C(=O)c1cn(-c2ccccc2)nc1-c1cccs1	x	-20.1%	u	-9.8	u	x
CN1C=Nc2c(ncn2C2CCC(CO)O2)C1O (stereo unspecified)	x	-22.9%	x	16.0	-11.6%	x
COC(=O)[C@]12CCCCC=C1N(Cc1ccccc1)C(=O)[C@H](CC(=O)NCc1cccs1)C2	x	u	x	-6.5	-25.8%	x
Oc1ccccc1C(Nc1nccs1)c1ccc2cccnc2c1O (stereo unspecified)	u	3.66µM*	3.66µM*	68.1	2.59µM*	5.01µM*
C/C(=N\NC(=O)c1cccc(Cl)c1)C1C(=O)c2ccccc2C1=O	-4.2%	0.92µM*	-0.3%	0.0	0.82µM*	-3.8%
CCOC(=O)c1c(C)n(-c2ccc(OC)cc2)c2ccc(O)c(CN(C)C)c12	-12.5%	25.9µM*	-17.5%	-29.8	16.4µM*	-7.7%
SMILES	RORgamma inh	TDP1 cell CPT	ELG1 DNA repair	IL1B secr inh	TDP1 cell noCPT	VP16 counter
COc1cc(/C=C/C(=O)O)ccc1O	1.7%	10.2%	x	-17.6	-2.4%	4.0%
O=c1cc(O)c2sc(Nc3cccc(C(F)(F)F)c3)nc2[nH]1	37.6%	11.6µM*	14.3%	-25.8	7.31µM*	3.2%
O=S(=O)(NCc1ccccn1)c1cccc2nsnc12	7.94µM*	4.0%	6.6%	22.0	9.5%	u
Cc1ccc(-n2c(C)cc(/C=N/NC(=O)c3ccncc3)c2C)cc1	7.94µM*	u	2.1%	11.2	-16.6%	u
CCOc1ccc(NS(=O)(=O)c2cccs2)cc1S(=O)(=O)N1CCCC1	x	-9.6%	x	11.2	-0.8%	x
CCNC(=S)NCc1ccc(Cl)cc1	x	-16.3%	x	7.2	-0.5%	x
COC(=O)C1=C(C)NC(=O)NC1c1cn(-c2ccccc2)nc1-c1ccc(OC)c(Br)c1 (stereo unspecified)	x	-24.8%	x	x	u	x
Cc1ccc(C)c(Cn2c(=O)c3c(nc4n3CCN4c3ccccc3)n(C)c2=O)c1	x	9.7%	x	x	2.0%	x
CC1CN(CCN2CC(C)N(C=O)CC2C)C(C)CN1C=O (stereo unspecified)	x	32.6%	x	-2.7	10.1%	x
O=C1[C@H]2CCn3c(=O)n(-c4ccccc4)c(=O)n3[C@H]2[C@H](O)[C@H]2O[C@@H]12	2.1%[10 µM]	x	x	x	x	-11.7%[10 µM]
CCOc1ccc(NC(=S)NNC(=O)c2ccc(Br)cc2)cc1	-26.6%	-9.0%	-0.2%	-64.4*	u	-3.8%
CCOC(=O)c1c(C)n(C)c2ccc(O)c(S(=O)(=O)c3ccccc3)c12	28.6%	-20.8%	2.3%	-17.3	-4.0%	1.4%
CCCc1cc(=O)oc2c3c(cc(OCC(=O)NCc4ccccn4)c12)OC(C)(C)CC3	43.2%	23.1µM*	u	u	u	-2.3%
O=C(/C=C/c1ccc(O)cc1)OC[C@H]1O[C@@H](Oc2c(-c3ccc(O)cc3)oc3cc(O)cc(O)c3c2=O)[C@H](O)[C@@H](O)[C@@H]1O	7.2%	x	x	x	x	1.7%
COc1ccccc1N1CCN(C(=O)c2cc3c(=O)n(C)c4ccccc4c3n2C)CC1	12.2%	23.1µM*	16.4µM*	4.6	23.1µM*	-0.4%
Oc1c(C(c2ccccn2)N2CCCCC2)cc(Cl)c2cccnc12 (stereo unspecified)	2.82µM*	18.4µM*	u	78.8	10.3µM*	u

From PubChem
